This is a sample that favours compounds with a hit; in the whole collection about 8.3% have one here.
Lassa entry inh = Lassa virus entry inhibition; AID 540256; Lassa virus pseudotype entry inhibition, cell reporter; 300,000 tested, 1.2% active; Potency, µM (highest dose often 37.9 µM), most hits filed as inhibitors; calls by dose curve; tested in HEK293 cells; further: nearly all actives have a fitted effect of over 50% in size
HCMV inh = human cytomegalovirus inhibition; HFF cells, HCMV-luciferase reporter, 72 h; active compounds read low; activity change, negative = inhibition, % at 57.5 µM; 410,000 tested, 4.5% active; AID 1259415; in the data active means activity change below about -60%; inconclusive means no clear call, values can overlap the other calls; inactive means above about -39%
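Screen run at 2 compound doses on HFFs infected with reporter HCMV, MOI 1 PFU/cell. Luciferase activity from cell lysates at 72 h post infection gave inhibition relative to buffer-only and Salinomycin wells.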
FMDV antiviral = foot and mouth disease virus antiviral activity; 410,000 tested, 1.2% active; FMDV antiviral cell-based qHTS; Potency, µM (highest dose often 57.9 µM), hits mostly inhibitors; AID 1159524; calls by dose curve; tested in HEK293T cells; further: read-out not given here; nearly all actives have a fitted effect of over 45% in size
Marburg entry inh = Marburg virus entry inhibition; Marburg virus pseudotyped entry inhibition, cell reporter; Potency, µM (highest dose often 37.8 µM), hits mostly inhibitors; 300,000 tested, 1.8% active; calls by dose curve; tested in HEK293 cells
HCV inhibitor = inhibitors of hepatitis C virus infection; Huh7.5.1 HCVcc-Cre infection, luciferase reporter, 44 h; Potency, µM (doses to about 41.8 µM), actives largely listed as inhibitors; 340,000 tested, 3.4% active
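Cells (1,000/well) were plated 4 h before compound, then infected with HCVcc-Cre virus (~0.5 moi). After 44 h further culture, infection was read as luciferase luminescence following a 15 min substrate incubation at room temperature.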
Giardia FBPA inh = Giardia lamblia aldolase inhibition; A8B2U2; purified Giardia FBPA; Potency, µM (doses to about 59.6 µM), hits mostly inhibitors; 290,000 tested, 0.71% active; further: nearly all actives have a fitted effect of over 55% in size
Target sequence (A8B2U2 whole entry, looked up): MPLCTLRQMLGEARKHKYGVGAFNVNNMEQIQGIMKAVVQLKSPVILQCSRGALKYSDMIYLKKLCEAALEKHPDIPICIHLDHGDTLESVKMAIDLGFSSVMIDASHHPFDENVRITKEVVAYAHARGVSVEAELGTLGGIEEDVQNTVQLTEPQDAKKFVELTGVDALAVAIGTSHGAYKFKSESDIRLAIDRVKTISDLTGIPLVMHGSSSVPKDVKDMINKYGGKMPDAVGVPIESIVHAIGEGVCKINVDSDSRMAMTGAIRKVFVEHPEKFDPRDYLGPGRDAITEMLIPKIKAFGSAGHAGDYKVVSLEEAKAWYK
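40 nM FBPA preincubated 10 min at RT with compound (up to 57.5 uM final), then substrate plus GAPDH/TPI/NAD/arsenate coupling and diaphorase/resazurin added. Fluorescence read after 20 min at RT, 525/598 nm.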
A number is an active result; i = inactive; ? = inconclusive; nt = no result shown; ! = not active in a repeat. Unless noted, the call rests on the fitted dose curve; in most records, active means well fitted curve in the direction sought with a large enough effect; inconclusive means small, poorly fitted or top-dose-only effect, or another doubt; inactive means no such curve, though single readings can be large; an effect the other way counts as inactive or inconclusive.

SMILES	Lassa entry inh	HCMV inh	FMDV antiviral	Marburg entry inh	HCV inhibitor	Giardia FBPA inh
Cc1cc(C)c2cc(C#N)c(N3CCCN(C(=S)NCCCN(C)C)CC3)nc2c1	i	i	i	?	11.2µM	i
Cc1nnc(NC(=O)c2sc3ccccc3c2Cl)s1	11.6µM	i	i	?	i	?
COc1cccc2c1OCC(C(=O)O)C2 (centres undefined)	i	i	i	?	i	i
COCC(C)n1c(C)cc(C(=O)CSc2nnc(-c3ccco3)o2)c1C (centres undefined)	i	i	i	i	?	nt
CCC(C)n1ncn(-c2ccc(N3CCN(c4ccc(OCC5COC(Cn6cncn6)(c6ccc(Cl)cc6Cl)O5)cc4)CC3)cc2)c1=O (centres undefined)	nt	-66	?	nt	?	i
CSc1nc(NCCOCCO)c2sc3nc(-c4ccco4)c4c(c3c2n1)CCC4	?	i	40µM	?	?	i
CC(C)C(C(=O)O)N1C(=O)/C(=C/c2ccc(Br)cc2)SC1=S (centres undefined)	nt	nt	nt	nt	nt	i
CN(C)c1ccc(CNc2ncnc3sccc23)cc1	3.5µM	-82	?	?	1.8µM	i
Cc1cccc(-c2nnc3n2N=C(c2ccccc2Br)CS3)c1	?	-83	?	?	?	i
CC(C)CNC(=S)Nc1ccc(Oc2ccccc2)cc1	i	-63	i	?	?	i
S=C(NCc1ccncc1)Nc1ccccc1	nt	i	i	nt	i	i
CCN1CCN(c2ncnc3c2cnn3-c2ccccc2)CC1	nt	i	i	nt	i	i
CCCS(=O)(=O)NCCc1cc2c(OC)ccc(OC)c2[nH]c1=O	i	-77	i	i	i	i
CSc1nnc(CNC(=O)c2c(-c3ccccc3)noc2C)n1-c1ccc(F)cc1	nt	nt	i	nt	nt	nt
CN1C(=O)C2(c3ccccc31)N(C)CC(c1ccccn1)C21SC(=S)N(Cc2ccco2)C1=O (centres undefined)	i	?	?	?	?	i
COc1ccccc1NC(=O)N1CCc2[nH]c3ccc(F)cc3c2C1	i	i	?	i	10µM	i
Cc1cc(C)c2c(CC(=O)Nc3nnc(C(C)C)s3)coc2c1	i	?	i	?	nt	nt
O=C(/C=C1\NC2(CCCC2)Cc2ccccc21)C(=O)N/N=C/c1ccc(O)c(O)c1	?	i	?	?	?	i
COCCNc1nc(C)nc2c1nc(-c1ccccc1)n2CCN1CCCC1	nt	nt	nt	nt	nt	i
CC(C)C[C@H]1COc2cc(Br)ccc2S(=O)(=O)N1Cc1cccc(Cl)c1	nt	i	nt	nt	nt	nt
O=C(CN1CCCC1)Nc1nc(-c2ccc(Cl)cc2)cs1	nt	nt	i	nt	nt	nt
O=C(NCCc1ccccc1)c1nccc2ccccc12	nt	i	i	nt	i	nt
CC1CCCCN1Cc1c(O)ccc2c(=O)c(-c3ccccc3)coc12 (centres undefined)	i	-69!	i	?	?	i
Cc1ccc2sc(N(CCCN(C)C)C(=O)c3ccc(S(=O)(=O)N4CCCCCC4)cc3)nc2c1C	i	i	i	?	14.1µM	nt
COC1CCCN(Cc2cn(C)nc2-c2ccc(Oc3ccccc3)cc2)C1 (centres undefined)	i	i	i	?	i	i
SMILES	Lassa entry inh	HCMV inh	FMDV antiviral	Marburg entry inh	HCV inhibitor	Giardia FBPA inh
Cc1ccc(OCCNC(=O)c2cncc(Br)c2)cc1C	i	-107	i	i	i	i
CCCCCCOC(=O)C(C#N)c1nc2ccccc2nc1N1CCN(CC)CC1 (centres undefined)	?	i	i	4.6µM	i	i
CCN(CC)C(=O)[C@H]1CC(CC(=O)NCc2cccc(C(F)(F)F)c2)C(=O)N2CCc3c([nH]c4ccccc34)[C@]12C (some centres undefined)	nt	i	i	nt	12.6µM	nt
O=C(Nc1ccc(OC(F)F)c(Cl)c1)Nc1ccc2c(c1)OCO2	i	i	i	i	17.8µM	i
CCn1c(C)c(C)c2cc(C(=O)NCC(C)c3ccccc3)ccc21 (centres undefined)	?	i	i	nt	nt	nt
Cc1nc(NC(=O)c2ccccc2)sc1-c1csc(NCc2ccccc2)n1	i	?	i	?	?	i
Cc1nc(S/C(C(=O)O)=C2/C(=O)Nc3ccccc32)n[nH]1	nt	i	2.5µM	nt	i	i
COc1ccc(Cl)cc1NC(=O)CN1CCc2ccccc2C1	nt	-75	i	nt	?	i
CCc1c(C)nc2cc(-c3ccc(OC)c(OC)c3)nn2c1NCC1CC1	?	i	i	?	11.2µM	i
COCCn1c(C)cc(O)c(C(c2ccccc2)N2CCN(c3ccccc3)CC2)c1=O (centres undefined)	i	i	i	nt	nt	nt
COc1ccc(CN(C)C[C@@H]2OCCCC[C@H](C)Oc3ccc(NC(=O)Nc4ccc(F)cc4)cc3C(=O)N([C@H](C)CO)C[C@H]2C)cc1	nt	-102	?	nt	nt	nt
CC(C)[C@H](NC(=O)c1ccccc1)C(=O)OCC(=O)/C=C1/N(C)c2ccccc2C1(C)C	i	-68	?	i	?	i

Source: PubChem BioAssay (National Center for Advancing Translational Sciences (NCATS))
